Data: the supplement of paper PMC12024529

system: HEK293 WT BDD-FVIII-Gluc; assay: secreted FVIII-Gluc luciferase Z-score vs DMSO control; higher = more FVIII-Gluc secretion; conditions: 5 µM
Procedure: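 Natural plant-compound library (480 compounds, ST catalogue IDs) screened on HEK293 cells stably expressing WT BDD-FVIII-Gaussia luciferase fusion at 5 µM. Secreted Gluc activity in the medium is given as a Z-score relative to DMSO controls.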

| SMILES | secreted FVIII-Gluc luciferase Z-score |
| --- | --- |
| NC(Cc1c[nH]c2ccccc12)C(=O)NCC(=O)O (centres undefined) | -1.06 |
| COc1cccc(-c2cc(=O)c3cc(O)ccc3o2)c1 | 0.695 |
| COc1cc2c(cc1OC)C(=O)Cc1ccc3c(c1CN(C)CC2)OCO3 | 0.000104 |
| CC(C)=CCC/C(C)=C/CC/C(C)=C/CO | 0.255 |
| Cc1c(C)c2c(c(C)c1O)CC[C@@](C)(CCC[C@H](C)CCC[C@H](C)CCCC(C)C)O2 | 0.497 |
| COc1cc(-c2cc(=O)c3ccccc3o2)ccc1O | 1.57 |
| Nc1ccn(C2CC(O)C(COP(=O)(O)O)O2)c(=O)n1 (centres undefined) | 0.357 |
| C=CC1CN2CCC1CC2C(O)c1ccnc2ccc(OC)cc12 (centres undefined) | -0.00699 |
| CCOC(=O)C1=C[C@]2(CC)CCCN3CCc4c(n1c1ccccc41)[C@@H]32 | 0.132 |
| C[C@H]1O[C@@H](O[C@H]2[C@@H](O)C[C@H](O[C@H]3[C@@H](O)C[C@H](O[C@H]4CC[C@@]5(C)[C@H](CC[C@@H]6[C@@H]5CC[C@]5(C)[C@@H](C7=CC(=O)OC7)CC[C@]65O)C4)O[C@@H]3C)O[C@@H]2C)C[C@H](O)[C@@H]1O | -4.57 |
| Nc1ccn(C2OC(COP(=O)(O)O)C(O)C2O)c(=O)n1 (centres undefined) | 0.194 |
| O=C(O)c1cc(O)c2c(c1)[C@@H]([C@H]1c3cc(C(=O)O)cc(O)c3C(=O)c3c(O[C@@H]4O[C@H](CO)[C@@H](O)[C@H](O)[C@H]4O)cccc31)c1cccc(O[C@@H]3O[C@H](CO)[C@@H](O)[C@H](O)[C@H]3O)c1C2=O | 0.274 |
| COc1ccc(CCN(C)CCCC(C#N)(c2ccc(OC)c(OC)c2)C(C)C)cc1OC (centres undefined) | 0.188 |
| CC(C)CCCC(C)C1CCC2C3CC=C4CC(O)CCC4(C)C3CCC12C (centres undefined) | 0.231 |
| Cc1ncc(CO)c(C=O)c1O | 1.01 |
| O=C(N[C@H](CO)[C@H](O)c1ccc([N+](=O)[O-])cc1)C(Cl)Cl | 0.907 |
| COc1cc2c(C(=O)c3ccccc3)c3c4c(cc(OC)c(OC)c4c2cc1OC)CCN3C | -1.18 |
| N=C(N=C(N)N)N1CCOCC1 | 0.384 |
| COc1cc2c3cc1Oc1c(OC)c(OC)cc4c1[C@@H](Cc1ccc(O)c(c1)Oc1ccc(cc1)C[C@@H]3N(C)CC2)N(C)CC4 | 0.165 |
| O=c1cc(-c2ccccc2)oc2cc(O[C@@H]3O[C@H](CO)[C@@H](O)[C@H](O)[C@H]3O)c(O)c(O)c12 | -0.188 |

| SMILES | secreted FVIII-Gluc luciferase Z-score |
| --- | --- |
| COc1cc2oc(=O)cc(C)c2cc1OC | 0.58 |
| O=c1c(O)c(-c2ccc(O)cc2)oc2cc(O)ccc12 | 0.511 |
| O=c1cc[nH]c(=S)[nH]1 | 0.275 |
| C=CCc1ccc(O)c(OC)c1 | -0.898 |
| O=C1OC(=O)C2C3CCC(O3)C12 (centres undefined) | -0.862 |
| COc1ccc2oc(-c3ccccc3)c(OC)c(=O)c2c1 | 0.232 |
| C/C1=C\CC(OC(=O)c2ccc(O)cc2)/C(C)=C/C(O)C(C)(C)CCC1 (centres undefined) | -0.0859 |
| Nc1nc2c(ncn2[C@@H]2O[C@H](COP(=O)(O)O)[C@@H](O)[C@H]2O)c(=O)[nH]1 | 0.0522 |
| Nc1nc2c(ncn2[C@H]2C[C@H](O)[C@@H](COP(=O)(O)O)O2)c(=O)[nH]1 | 0.653 |
| C[C@@H]1C(=O)O[C@H]2[C@@H](O)[C@@]34[C@H]5CC(C(C)(C)C)[C@]36[C@@H](OC(=O)[C@@H]6O)O[C@@]4(C(=O)O5)[C@@]12O (some centres undefined) | 0.119 |
| C[C@H](CCC(=O)O)[C@H]1CC[C@H]2[C@@H]3CC[C@@H]4C[C@H](O)CC[C@]4(C)[C@H]3CC[C@]12C | 1.27 |
| CCC(=O)OCC(=O)[C@@]1(OC(=O)CC)[C@@H](C)C[C@H]2[C@@H]3CCC4=CC(=O)C=C[C@]4(C)[C@@]3(F)[C@@H](O)C[C@@]21C | 3.76 |
| COc1cccc2oc(-c3ccc(O)cc3)cc(=O)c12 | 1.3 |
| C[C@H]1[C@H](C)CC[C@]2(C(=O)O)CC[C@]3(C)C(=CCC4[C@@]5(C)C[C@@H](O)[C@H](O)[C@@](C)(CO)[C@@H]5CC[C@]43C)[C@H]12 (some centres undefined) | -0.822 |
| C[C@]12CCC(=O)C=C1CC[C@@H]1[C@@H]2[C@@H](O)C[C@@]2(C)[C@H]1CC[C@]2(O)C(=O)CO | 4.35 |
| CC(Cc1ccc(O)c(O)c1)C(C)Cc1ccc(O)c(O)c1 (centres undefined) | 0.14 |
| CC1=CC(=O)CC(C)(C)C1(O)/C=C/C(C)=C\C(=O)O (centres undefined) | 0.388 |
| O=c1c(O)c(-c2ccc(O)c(O)c2)oc2ccccc12 | -0.791 |
| O=C1C[C@@H]2[C@@H](CO)[C@H](O)C[C@@H]2O1 | 0.258 |
